Calls of active or inactive are those of the source.
How the values were obtained:
[1] = tested on: PRMT1 (protein arginine N-methyltransferase 1); assay: PRMT1 binders on small-molecule microarrays, primary screen, biochemical, small-molecule microarray, 635 nm fluorescence (AID 1088); details: small-molecule microarray binding, higher = more signal;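 further: binding of Prmt1 protein to compounds spotted on small-molecule microarray slides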
[2] = yeast growth modulation, basal conditions, primary screen, YJM789 clinical isolate, OD600, 24 h (AID 1089);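 further: growth of clinical yeast isolate S. cerevisiae YJM 789 seeded 1000 cells per well; test concentration not given here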; details: S. cerevisiae YJM789 growth, higher = more signal, called active from +8 up or from −8 down
[3] = fission yeast growth modulation, primary screen, strain 972, OD600, 24 h, no modulator (AID 1090);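 further: basal condition with compound alone and no growth modifier present; test concentration not given here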; details: S. pombe 972 growth, higher = more signal, called active from +8 up or from −8 down
[4] = S. cerevisiae growth modulation with rapamycin, primary screen, strain BY4716, OD600, 96 h (AID 1091); details: higher = more signal, called active from +8 up or from −8 down; further: test concentration not given here
[5] = molecular target: Torsin-1A-interacting protein 2 (Homo sapiens) (UniProt Q8NFQ8); assay: LULL1 binders on small-molecule microarray, primary screen, cell lysate, human LULL1 lysate, 635/667 nm fluorescence (AID 1092); details: hLULL1 lysate binding, 635 nm fluorescence, higher = more signal;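 further: probe is lysate of COS7 cells overexpressing human LULL1; score merges per-feature 667 nm fluorescence with signal-to-noise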
Torsin-1A-interacting protein 2 (Homo sapiens), sequence (Q8NFQ8 whole entry, looked up): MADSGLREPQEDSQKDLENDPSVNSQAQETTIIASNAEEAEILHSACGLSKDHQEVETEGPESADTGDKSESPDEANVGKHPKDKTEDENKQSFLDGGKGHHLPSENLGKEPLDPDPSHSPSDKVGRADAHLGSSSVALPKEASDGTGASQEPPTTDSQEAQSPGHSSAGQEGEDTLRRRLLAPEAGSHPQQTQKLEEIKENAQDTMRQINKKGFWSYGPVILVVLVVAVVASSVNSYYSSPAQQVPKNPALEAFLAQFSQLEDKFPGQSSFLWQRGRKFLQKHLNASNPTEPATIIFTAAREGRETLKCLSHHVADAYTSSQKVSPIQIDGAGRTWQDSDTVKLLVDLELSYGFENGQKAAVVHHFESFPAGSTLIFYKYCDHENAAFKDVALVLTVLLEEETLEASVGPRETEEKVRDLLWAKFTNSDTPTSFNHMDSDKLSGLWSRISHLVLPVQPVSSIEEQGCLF

[6] = E. coli growth modulation, two-sided OD650, primary screen, E. coli filamentation project, strain DRC41, 24 h (AID 1093); details: OD650, 24 h, higher = more signal, called active from +8 up or from −8 down;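 further: MC1000 strain lacking acrAB efflux and sulA so SOS filamentation is blocked; test concentration not given here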
[7] = small-molecule microarray binders of probe aLefty2, primary screen, biochemical, biotinylated probe, 635/667 nm fluorescence (AID 1094); details: higher = more signal;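 further: score merges spot fluorescence near 667 nm with spot signal-to-noise ratio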
[8] = tested on: Noggin (protein binding on small-molecule microarray); assay: Noggin binders on small-molecule microarray, primary screen, biochemical, 635/667 nm fluorescence (AID 1095); details: 635 nm fluorescence, higher = more signal;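 further: score merges 667 nm feature fluorescence with signal to noise over triplicate slides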
[9] = molecular target: Neurogenic locus notch homolog protein 3 (Homo sapiens) (UniProt Q9UM47); assay: NOTCH3 binders on small-molecule microarray, primary screen, biochemical, 635/667 nm fluorescence (AID 1096); details: NOTCH3 binding, 635 nm fluorescence, higher = more signal
Neurogenic locus notch homolog protein 3 (Homo sapiens), sequence (Q9UM47 whole entry, looked up): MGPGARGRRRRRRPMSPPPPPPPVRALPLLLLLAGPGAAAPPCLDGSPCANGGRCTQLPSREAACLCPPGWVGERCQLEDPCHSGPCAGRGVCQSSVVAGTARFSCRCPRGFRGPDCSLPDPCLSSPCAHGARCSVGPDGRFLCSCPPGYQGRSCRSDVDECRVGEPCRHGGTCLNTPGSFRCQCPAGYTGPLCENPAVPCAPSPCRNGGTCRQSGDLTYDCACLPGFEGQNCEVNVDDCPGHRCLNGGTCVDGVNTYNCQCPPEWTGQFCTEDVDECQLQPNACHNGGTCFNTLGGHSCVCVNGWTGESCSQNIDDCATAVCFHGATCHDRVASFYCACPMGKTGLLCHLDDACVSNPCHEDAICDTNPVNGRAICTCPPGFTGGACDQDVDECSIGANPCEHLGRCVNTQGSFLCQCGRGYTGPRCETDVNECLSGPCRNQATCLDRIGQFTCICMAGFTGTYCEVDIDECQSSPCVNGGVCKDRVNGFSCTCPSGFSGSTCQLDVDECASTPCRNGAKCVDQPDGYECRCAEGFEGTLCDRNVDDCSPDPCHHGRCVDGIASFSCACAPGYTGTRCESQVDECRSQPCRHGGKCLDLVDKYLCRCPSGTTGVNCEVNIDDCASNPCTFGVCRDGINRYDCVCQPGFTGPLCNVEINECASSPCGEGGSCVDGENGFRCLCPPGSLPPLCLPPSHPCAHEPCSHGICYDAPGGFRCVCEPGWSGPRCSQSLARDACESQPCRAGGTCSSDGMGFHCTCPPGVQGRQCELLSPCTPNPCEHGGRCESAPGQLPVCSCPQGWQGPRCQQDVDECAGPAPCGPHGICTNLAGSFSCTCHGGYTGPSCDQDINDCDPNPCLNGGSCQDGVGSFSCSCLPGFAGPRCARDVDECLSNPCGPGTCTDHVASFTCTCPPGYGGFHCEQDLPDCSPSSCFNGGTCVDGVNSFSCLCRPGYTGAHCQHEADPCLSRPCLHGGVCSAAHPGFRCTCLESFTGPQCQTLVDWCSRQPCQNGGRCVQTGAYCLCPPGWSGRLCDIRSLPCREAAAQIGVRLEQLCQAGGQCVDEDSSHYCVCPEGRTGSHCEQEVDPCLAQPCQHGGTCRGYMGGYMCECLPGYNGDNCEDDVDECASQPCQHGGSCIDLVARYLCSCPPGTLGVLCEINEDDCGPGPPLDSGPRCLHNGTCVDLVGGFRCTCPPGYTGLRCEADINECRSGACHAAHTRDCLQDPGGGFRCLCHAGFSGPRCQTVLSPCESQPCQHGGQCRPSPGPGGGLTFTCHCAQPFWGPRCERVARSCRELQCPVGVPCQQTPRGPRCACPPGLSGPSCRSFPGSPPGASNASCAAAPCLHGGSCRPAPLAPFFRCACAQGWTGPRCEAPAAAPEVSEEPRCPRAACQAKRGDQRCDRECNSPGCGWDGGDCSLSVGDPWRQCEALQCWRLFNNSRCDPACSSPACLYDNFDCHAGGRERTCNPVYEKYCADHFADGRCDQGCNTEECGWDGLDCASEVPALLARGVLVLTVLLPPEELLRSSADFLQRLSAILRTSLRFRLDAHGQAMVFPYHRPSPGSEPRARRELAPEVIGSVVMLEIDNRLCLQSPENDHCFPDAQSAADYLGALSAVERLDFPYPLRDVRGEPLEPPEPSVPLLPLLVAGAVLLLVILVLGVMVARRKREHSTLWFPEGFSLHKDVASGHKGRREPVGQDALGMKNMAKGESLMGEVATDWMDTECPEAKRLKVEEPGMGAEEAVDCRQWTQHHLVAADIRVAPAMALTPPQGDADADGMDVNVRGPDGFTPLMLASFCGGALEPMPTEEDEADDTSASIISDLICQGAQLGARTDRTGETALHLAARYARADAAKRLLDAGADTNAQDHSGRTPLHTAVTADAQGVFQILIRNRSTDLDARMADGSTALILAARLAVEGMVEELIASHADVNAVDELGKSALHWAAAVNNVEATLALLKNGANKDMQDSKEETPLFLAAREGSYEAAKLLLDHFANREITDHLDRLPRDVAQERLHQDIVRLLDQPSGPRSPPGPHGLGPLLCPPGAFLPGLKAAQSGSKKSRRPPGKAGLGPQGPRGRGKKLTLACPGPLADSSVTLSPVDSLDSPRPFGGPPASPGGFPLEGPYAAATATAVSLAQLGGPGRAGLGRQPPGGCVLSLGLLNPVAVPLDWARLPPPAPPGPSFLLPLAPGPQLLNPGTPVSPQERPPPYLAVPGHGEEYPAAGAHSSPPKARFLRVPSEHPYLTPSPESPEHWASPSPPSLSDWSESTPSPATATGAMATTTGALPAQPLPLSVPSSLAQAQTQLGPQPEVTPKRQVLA

[10] = small-molecule microarray binders of probe aEGFR, primary screen, biochemical, biotinylated probe, 635/667 nm fluorescence (AID 1097); details: higher = more signal;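 further: probe is a biotinylated anti-EGFR antibody binding compounds printed on slides; score combines fluorescence near 667 nm and signal to noise of each spot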

Row | SMILES | composite z-score [1] | z-score [2] | z-score [3] | z-score [4] | composite z-score [5] | z-score [6] | composite z-score [7] | composite z-score [8] | composite z-score [9] | composite z-score [10]
1 | Cc1ccccc1C(O)C1C=CC2C(=O)N(Cc3ccccc3)C(=O)C2N1n1cnnc1 (stereo not given) | 0.601 | -1.26 (inactive) | 0.658 (inactive) | -0.796 (inactive) | 2.38 | -0.0518 (inactive) | 0.0873 | 0.162 | 1.05 | 0.045
2 | C/C=C/[C@@H](CCn1cc([C@H](O)c2ccccc2)nn1)[Si](C)(C)c1ccc(OC)cc1 | 1.03 | -2.41 (inactive) | -0.143 (inactive) | -0.0906 (inactive) | 1.33 | 1.43 (inactive) | -0.171 | -0.385 | -0.498 | -0.298
3 | COCCOC(=O)N1C(=O)[C@@]2(c3cc(C#CCNC(N)=O)ccc31)[C@H](C(=O)N1CCCCCCC1)[C@H]1C(=O)O[C@H](c3ccccc3)[C@H](c3ccccc3)N1[C@@H]2c1ccc(OCCO)cc1 | 0.543 | 0.872 (inactive) | 0.642 (inactive) | 3.24 (inactive) | 0.808 | -0.299 (inactive) | 0.239 | 0.616 | 1.07 | 0.0126
4 | CC[C@@H]1[C@@H]2C3C(=O)N(CC)C(=O)C3CC(=O)[C@@H]2[C@H](c2ccc(C)cc2)N1S(=O)(=O)c1ccc(C)cc1 (stereo not given in full) | 1.29 | -2.69 (inactive) | 0.321 (inactive) | 0.336 (inactive) | 3.3 | 0.957 (inactive) | -0.128 | 0.381 | 0.919 | -0.0371
5 | COCCOC(=O)N1C(=O)[C@@]2(c3cc(C#CCCO)ccc31)[C@H](c1ccc(OCCO)cc1)N1[C@H](c3ccccc3)[C@H](c3ccccc3)OC(=O)[C@H]1[C@@H]2C(=O)N1CCc2cc(OC)c(OC)cc2C1 | 1.55 | 2.59 (inactive) | 1.28 (inactive) | 4.19 (inactive) | 2.48 | 0.37 (inactive) | 0.022 | 1.05 | 1.13 | 0.0365
6 | COC(=O)C(CC#Cc1ccc2c(c1)[C@]1(C(=O)N2)[C@H](C(=O)N2CCc3cc(OC)c(OC)cc3C2)[C@H]2C(=O)O[C@H](c3ccccc3)[C@H](c3ccccc3)N2[C@@H]1c1ccc(OCCO)cc1)C(=O)OC | 1.55 | 3.22 (inactive) | 1.63 (inactive) | 5.29 (inactive) | 2.82 | 0.37 (inactive) | 0.128 | 1.3 | 1.07 | 0.174
7 | COC(=O)[C@]1(Cc2ccccc2N=[N+]=[N-])N=C(c2ccc(OCCCO)cc2)O[C@@H]1c1ccccc1 | 0.867 | 0.537 (inactive) | -1.28 (inactive) | 21.8 (active) | 2.21 | 1.06 (inactive) | 0.23 | -0.4 | -0.361 | -0.136
8 | Cc1ccc(S[C@]2(C(=O)O)CC(=O)N(C3CCCCC3)[C@@H]2c2ccc(CO)cc2)cc1 | 1.42 | 0.316 (inactive) | 0.222 (inactive) | 9.82 (active) | 2.82 | 0.999 (inactive) | -0.132 | 0.243 | 0.233 | 0.0346
9 | CO[C@H]1O[C@H](CO)[C@@H](OC(=O)c2ccc(Br)cc2)[C@@H]2OC(=O)[C@H](Cc3cccc(Br)c3)C/C=C/C[C@@H](Cc3cccc(Br)c3)C(=O)O[C@@H]12 | 1.47 | -0.73 (inactive) | 0.16 (inactive) | -0.0347 (inactive) | 1.08 | -0.972 (inactive) | 0.0717 | 0.553 | 1.04 | 0.158
10 | COCC1=C([C@H](O)CCc2ccccc2)[C@H](CO)[C@@H]2C(=O)N(C)C(=O)[C@@H]2C1 | 0.267 | 0.119 (inactive) | -0.551 (inactive) | 0.165 (inactive) | 0.258 | 1.99 (inactive) | -0.184 | 0.396 | -0.351 | -0.106
11 | CC(C)[Si](C#C[Si](C(C)C)(C(C)C)C(C)C)(O[C@H](C)c1cn(Cc2cccc(Cl)c2)nn1)C(C)C | 1.36 | 0.487 (inactive) | 0.115 (inactive) | -0.318 (inactive) | 1.04 | 2.18 (inactive) | -0.148 | 0.52 | 0.902 | 0.0192
12 | CC(C)N1CC=CC23O[C@@H]4C=CCOC(=O)[C@@H]4[C@H]2C(=O)N(CCCCCCO)[C@@H]3C1=O (stereo not given in full) | 0.0483 | -0.976 (inactive) | -0.174 (inactive) | -1.41 (inactive) | 3.29 | 0.76 (inactive) | -0.315 | -0.627 | -0.478 | -0.2
13 | CCOC(=O)C1=CC[C@@H](c2ccccc2)N(S(=O)(=O)c2ccc(C)cc2)[C@H]1C=C(C)C | 1.54 | 0.465 (inactive) | 2.76 (inactive) | 4 (inactive) | 3.22 | 0.322 (inactive) | 0.0704 | 0.793 | 1.06 | 0.101
14 | CCN(CC)c1ccc(N2CC=CC34O[C@@H]5/C=C\CCCOC(=O)C5[C@H]3C(=O)N(CCCCCCO)[C@@H]4C2=O)cc1 (stereo not given in full) | 0.529 | -2.29 (inactive) | -0.737 (inactive) | -0.64 (inactive) | 3.35 | 1.27 (inactive) | -0.162 | -0.885 | -0.122 | -0.197
15 | CCCN1C(=O)[C@@]2(Cc3ccccc3)N=C(c3ccc(OCCCO)cc3)O[C@H]2c2ccccc21 | 1.54 | -1.46 (inactive) | -4.12 (inactive) | 1.52 (inactive) | 3.13 | 1.09 (inactive) | 0.152 | 1.29 | 1.05 | -0.0976
